# BAZ2B block: blocks human BAZ2B. Q9UIF8. AlphaScreen BAZ2B-H3K14Ac peptide displacement. Potency, µM (doses to about 114 µM), inactives show at the top dose activity change, negative = inhibition, usual class: inhibitors. 360,000 tested, 4.4% active. AID 504333; also: potency is read from the fitted curve at half-maximal effect; % is scaled to controls: 0 for no effect and ±100 for the full control effect; nearly all actives have a fitted effect of over 60% in size
#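 BAZ2B (50 nM) with biotin-H3(5-23)K14Ac peptide (50 nM) in PBS pH 7.4, 0.01% Tween-20, preformed 30 min, then compound 30 min at room temperature; top concentration 110uM. AlphaScreen streptavidin donor/nickel chelate acceptor beads (10 ug/mL final), 20 min dark, signal read.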
# JMJD2A Tudor inh: JMJD2A Tudor domain (human) inhibition. O75164. AlphaScreen JMJD2A-Tudor / H3K4me3 peptide binding. Potency, µM (series often up to 114 µM), for the others: top-dose activity change, negative = inhibition, most hits filed as inhibitors. 390,000 tested, 4.4% active. AID 504339; also: potency is read from the fitted curve at half-maximal effect; % is scaled to controls: 0 for no effect and ±100 for the full control effect; nearly all actives have a fitted effect of over 50% in size
# Sfp PPTase inh: blocks B. subtilis Sfp PPTase activity | Q9F4F7 | Biochemical Sfp PPTase activity, qHTS | Potency, µM, inactives show largest response in the series, negative = inhibition, most hits filed as inhibitors | 310,000 tested, 3.5% active | AID 1490;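 also: the enzyme is Sfp with the accession as filed and its product quenches rhodamine fluorescence; potency is read from the fitted curve at half-maximal effect; 0% = enzyme reaction without inhibitor and -100% = no enzyme wells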
#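 With Hepes-Na pH 7.6 buffer containing 10 mM MgCl2, Sfp (15 nM) modified BHQ-2-YbbR (12.5 uM) using rhodamine-CoA (5 uM). Two reads 30 minutes apart at 525/598 nm yielded each well's rate.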
# G9a block: blocks human histone lysine methyltransferase G9a; Q96KQ7; G9a H3K9 monomethylation, AlphaScreen, 2 h; Potency, µM (top dose mostly 102 µM), for inactives: top-dose activity, negative = inhibition, actives largely listed as inhibitors; 350,000 tested, 8.8% active; AID 504332; also: potency is read from the fitted curve at half-maximal effect; % is scaled to controls: 0 for no effect and ±100 for the full control effect; nearly all actives have a fitted effect of over 75% in size
# Target sequence (Q96KQ7 913-1193 limits assumed): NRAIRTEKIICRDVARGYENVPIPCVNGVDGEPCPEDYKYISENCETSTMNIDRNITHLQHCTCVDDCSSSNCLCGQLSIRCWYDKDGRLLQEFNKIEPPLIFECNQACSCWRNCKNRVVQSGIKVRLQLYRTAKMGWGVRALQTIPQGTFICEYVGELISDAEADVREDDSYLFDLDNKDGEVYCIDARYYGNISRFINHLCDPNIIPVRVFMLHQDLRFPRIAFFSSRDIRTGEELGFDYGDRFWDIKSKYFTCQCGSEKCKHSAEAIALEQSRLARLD
#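 Readings reflect AlphaScreen signal from monomethyl-H3K9 antibody detection. HMT at 20 nM; substrate b-H3K9 500 nM; cofactor SAM 20 uM; 2 h RT reaction; compounds tested as titrations in qHTS with 15 min preincubation.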
# TDP1 block: TDP1 (human) enzyme inhibition; Q9NUW8; recombinant TDP1, AlphaScreen DNA substrate cleavage; Potency, µM (series often up to 130 µM), without a hit: at the top dose activity change, negative = inhibition, actives largely listed as inhibitors; 350,000 tested, 0.28% active; also: potency is read from the fitted curve at half-maximal effect; % is scaled to controls: 0 for no effect and ±100 for the full control effect; nearly all actives have a fitted effect of over 40% in size
#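 E. coli-derived human Tdp1, 1 nM final. Cpd preinc 15 min RT; substrate 15 nM final, 5 min RT; AS bead mix 10 ug/ml final, 10 min RT. Signal loss = tyrosine-FITC cleavage. No-enzyme wells = max signal.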
# HP1b chromo inh: inhibitors of HP1-beta chromodomain binding to methylated histone tails; Potency, µM (doses to about 114 µM), for the others: at the top dose activity change, negative = inhibition, actives largely listed as inhibitors; P83916; 390,000 tested, 0.56% active; AID 540317; AlphaScreen HP1-beta / biotin-H3K9me3 peptide binding; also: potency is read from the fitted curve at half-maximal effect; nearly all actives have a fitted effect of over 70% in size
# Target sequence (P83916 whole entry, looked up): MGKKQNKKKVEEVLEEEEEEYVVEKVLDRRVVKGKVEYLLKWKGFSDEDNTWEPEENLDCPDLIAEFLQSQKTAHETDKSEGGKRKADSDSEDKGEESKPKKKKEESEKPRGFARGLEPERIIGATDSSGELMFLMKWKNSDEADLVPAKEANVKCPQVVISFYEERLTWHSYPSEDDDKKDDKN
#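 AlphaScreen: HP1-beta (50 nM) preformed 30 min with biotin-H3(1-18)K9me3 peptide (50 nM) in PBS pH 7.4, 0.01% Tween-20. Compound added for 30 min at RT, then streptavidin donor/nickel chelate acceptor beads (10 ug/mL) for 30 min.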
# Sfp inh conf: confirmation of Bacillus subtilis Sfp PPTase inhibitors. 380 tested, 79% active. Sfp PPTase enzymatic assay, qHTS titration. AID 2701. shares compounds with Sfp PPTase inh. Potency, µM (highest dose often 114 µM), for inactives: at the top dose activity change, negative = inhibition, actives largely listed as inhibitors;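 also: potency is read from the fitted curve at half-maximal effect; plate controls were uninhibited Sfp reaction for no effect and no enzyme control for full effect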
# Target sequence (Q9F4F7 whole entry, looked up): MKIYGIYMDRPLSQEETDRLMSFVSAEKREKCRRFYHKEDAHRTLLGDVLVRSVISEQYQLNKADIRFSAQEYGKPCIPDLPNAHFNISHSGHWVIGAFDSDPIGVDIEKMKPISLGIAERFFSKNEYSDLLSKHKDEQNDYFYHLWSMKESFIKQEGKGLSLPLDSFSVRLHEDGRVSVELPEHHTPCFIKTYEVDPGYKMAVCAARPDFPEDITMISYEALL
# Sfp gel assay: Inhibits Bacillus subtilis Sfp phosphopantetheinyl transferase | AID 2707 | 210 tested, 20% active | Potency, µM, hits mostly inhibitors | purified Sfp, gel-based phosphopantetheinylation read-out | shares compounds with Sfp PPTase inh;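 active = potency below 100 µM; inconclusive = dose-dependent response but potency above 100 µM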;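 also: band intensities scaled against SCH202676 control wells before curve fitting; potency is an IC50 for inhibitors of Sfp transfer activity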
# * hit, by the source's call; i = inactive; ? = inconclusive; / = not tested or not shown; ! = not active in a repeat; [ ] = dose if it differs, or a comment. In the library only some 12% were active in any assay of this set; here they are far more common. Unless noted, calls follow the shape of the dose curve; as a rule, active = well fitted curve in the direction sought with a large enough effect; inconclusive = small, poorly fitted or top-dose-only effect, or another doubt; inactive = no such curve, though single readings can be large; an effect the other way counts as inactive or inconclusive.
SMILES,BAZ2B block,JMJD2A Tudor inh,Sfp PPTase inh,G9a block,TDP1 block,HP1b chromo inh,Sfp inh conf,Sfp gel assay
CCc1c(C)sc(NC(=O)C2CCCCC2C(=O)O)c1C(N)=O (stereo not drawn),-29%,?,4.5µM*,?,3%,?,11µM*,/
Clc1cc(Cl)c2nc(N3CCCCC3)sc2c1,141%,119%,10µM*,?,1%,103%,47µM*,/
COc1ccc([C@H]2CC(=O)C=C(c3ccc(F)cc3OCc3ccccc3)C2)cc1OC,-11%,?,/,12%[0.501 µM],2%,6%,/,/
CCC(CO)[n+]1c(C)cc(/C=C2\Sc3ccccc3N2Cc2ccccc2)cc1C (stereo not drawn),4%,-3%,35µM*,?,4%,23%,53µM*,?
Clc1ccc(C[n+]2csc3ccccc32)cc1,50µM*,50µM*,4µM*,?,8%,23%,8.3µM*,2.1µM*
Cc1nc2ccn(Cc3ccco3)c(=O)c2cc1C(=O)N1CCN(c2ccccc2F)CC1,-21%,-19%,/,-4%[59 µM],5%,22%,/,/
COC(=O)Nc1sc2c(c1C(N)=O)CCC(C)C2 (stereo not drawn),-20%,-23%,3.5µM*,14µM*,0%,10%,15µM*,/
COCCCNC(=O)Cn1c(=O)n(CCCC(=O)NCc2ccc(C)cc2)c(=O)c2ccccc21,4%,-7%,/,-4%[59 µM],0%,33%,/,/
CCOC(=O)c1cc2c(=O)n3ccccc3nc2n(CC2CCCO2)c1=NC(=O)c1ccc(C)cc1 (stereo not drawn),-1%,-10%,/,-50%[59 µM],-3%,39%,/,/
CC(C)(O)C#Cc1ccc(C(=O)N2CCCC(CNS(=O)(=O)c3cccs3)C2)o1 (stereo not drawn),-19%,-13%,40µM*,28µM*,7%,28%,59µM*,/
O=C(NCc1ccco1)c1cc2c(s1)CCCCC2,?,-29%,3.5µM*,-5%[59 µM],-8%,8%,?,/
CC(=O)Nc1ccc(NS(=O)(=O)c2ccc3[nH]c4c(c3c2)CCCCC4)cc1,14%[57.1 µM],-10%,/,-32%[59 µM],5%,-27%,/,/
O=C(NCC(=O)N1CCC2(CC1)NCCc1[nH]cnc12)c1ccccc1F,-9%,-6%,11%,-7%,3%,26%,/,/
Nc1ccc(Cl)c(S(=O)(=O)Nc2ccc(Cl)cc2)c1,-12%,-19%,10%,-8%,4%,-13%,/,/
COC(=O)c1cc(S(=O)(=O)N2CCC(C)CC2)cn1C,1%,-3%,-4%,/,1%,50%,/,/
Cc1c(Cl)cccc1NC(CC(=O)c1ccccc1)C(=O)O (stereo not drawn),-19%,-21%,7.9µM*,?,2%,19%,11µM*,i
c1cncc(-c2nnc(-c3cccnc3)nn2)c1,-36%,-25%[57.1 µM],40µM*,8.9µM*,4%,?,15µM*,/
CCOC(=O)c1cc(=O)n2nc(-c3ccccc3F)nc2s1,-18%,?,14µM*,?,-4%,29%,59µM*,/
COc1ccc(NC(=O)c2cc(Cl)ccc2NC(=O)c2ccco2)c(OC)c1,-17%,?,16µM*,-11%,0%,42%,47µM*,i
C=CCOC(=O)C(=O)/C=C/c1ccc2c(c1)Cc1ccccc1-2,?,-31%,-25%,-10%[12.7 µM],6%,-5%,/,/
CC1C(=O)OC2C(O)C34C5CC(C(C)(C)C)C36C(OC(=O)C6O)OC4(C(=O)O5)C12O (stereo not drawn),/,/,4%,/,12%[56.1 µM],/,/,/
CCC(C(=O)NCCC(C)C)n1ccc2cc(S(=O)(=O)N3CCCCC3)ccc21 (stereo not drawn),-24%,-8%,16%,-34%[59 µM],4%,55%,/,/
Nn1c(SCC(=O)NCC2CCCO2)nnc1-c1cc(Cl)ccc1Cl (stereo not drawn),-4%,-7%,/,-8%,5%,53%,/,/
Cn1ncc2c(c(SCc3ccc(Cl)cc3Cl)nn2C)c1=O,0%,-30%,25µM*,8.9µM*,1%,?,17µM*,/
CCOC(=O)c1cccc(NC(=O)c2ccc3c(c2)OCO3)c1,-3%,-5%,2%,/,/,44%,/,/
SMILES,BAZ2B block,JMJD2A Tudor inh,Sfp PPTase inh,G9a block,TDP1 block,HP1b chromo inh,Sfp inh conf,Sfp gel assay
CCOC(=O)c1nn(-c2ccccc2)c(=O)c2c(N)scc12,/,-34%[11.4 µM],13µM*,1.6µM*,4%,22%,19µM*,/
O=C(O)COCc1nc2ccccc2s1,-25%,-2%,25µM*,50µM*,-1%,59%,-13%,?
On1c2c(c3c4nonc4ccc31)CCCC2,?,/,45µM*,?,-5%,/,66µM*,/
CCOC(=O)c1nn(-c2ccccc2C)c(=O)c2c(N)scc12,79µM*,18µM*,3.2µM*,3.2µM*,-5%,-16%,15µM*,/
CCC1=C[C@@H]2CN(C1)Cc1c([nH]c3ccccc13)[C@@](C(=O)OC)(c1cc3c(cc1OC)N(C)[C@H]1[C@@](O)(C(=O)OC)[C@H](OC(C)=O)[C@]4(CC)C=CCN5CC[C@]31[C@@H]54)C2,/,/,14µM*,/,15%,/,?,56µM*
CCOC(=O)c1cccc(NC(=O)CCn2c(=O)oc3ccccc32)c1,2%,-10%,12%,17%,-10%,-13%,/,/
CCCc1nnc(NC(=O)C2CC(=O)N(CCc3ccc(F)cc3)C2)s1 (stereo not drawn),-24%,-12%,-7%,?,5%,-8%,/,/
O=C(CC(SCc1ccco1)c1ccc(O)cc1)c1cccs1 (stereo not drawn),?,?,56µM*,-18%[59 µM],10%,?,7.4µM*,i
O=C(O)c1ccnc(SCC(=O)c2ccccc2)c1,-14%,8%,3.5µM*,22µM*,1%,57%,53µM*,/
COc1ccc(C(=O)N/N=C/c2ccc(OC)c(COc3ccc(F)cc3)c2)cc1,-27%,-10%,18%,/,0%,8%,/,/
COc1cc(NS(=O)(=O)c2cc3[nH]c(=O)c(=O)[nH]c3cc2C)cc(OC)c1OC,?,-27%,-10%,/,/,67%,/,/
O=C(c1cccc(F)c1)N1CCC2(CCCN(c3ccncc3)C2)CC1,/,/,11%,0%[12.7 µM],/,/,/,/
CCOc1ccccc1NC(=O)c1c(NC(=O)CCC(=O)O)sc2c1CCCCC2,?,45µM*,13µM*,25µM*,0%,-24%,24µM*,i
Cc1cc(C(F)(F)F)nn1Cc1ccc(C(=O)NCc2ccco2)o1,19%,-29%,0.89µM*,?,7%,31%,47µM*,/
CNNC(=S)Nc1cccc(C(F)(F)F)c1,-28%,-3%,-5%,-32%,6%,51%,/,/

# Screening results: PubChem, National Center for Advancing Translational Sciences (NCATS)
